The compounds below were run on Human papillomavirus type 1a protein E7 (residues 44-93) (assay: HPV1a E7 fragment binders on microarrays, primary screen, biochemical, small-molecule microarray, residues 44-93, 635 nm fluorescence (AID 1108;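 further: E7 fragment applied at 1 µg/mL in TBST for 1 h at 4 C; score combines spot fluorescence with its signal to noise ratio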)). Settings: small-molecule microarray binding, fluorescence 635 nm; higher = more signal.

Row | SMILES | composite z-score
1 | [N-]=[N+]=Nc1ccccc1C[C@]1(C(=O)NCCN2CCOCC2)N=C(c2ccc(OCCCO)cc2)O[C@H]1c1ccccc1 | 1.03
2 | CCOC(=O)C[C@H]1[C@H](OC(=O)c2ccc(-c3ccccc3)cc2)[C@@H](NC(=O)c2ccc3ccccc3c2)c2cc(OCCCO)ccc2N1C(=O)Cc1ccc(OC)cc1 | 0.758
3 | CC(C)(C)OC(=O)CC[C@@]1(C(=O)O)N=C(c2ccc(OCCCO)cc2)O[C@@H]1c1ccccc1N=[N+]=[N-] | 0.884
4 | O=C1C[C@]2(c3ccc([N+](=O)[O-])cc3)C(=O)N(CC(F)(F)F)c3cc(CO)ccc3[C@H]2N1CC12CC3CC(CC(C3)C1)C2 | 0.193
5 | O=C1OCCC=C[C@H]2OC34C=CCN(c5ccc6ccccc6c5)C(=O)[C@H]3N(CCCCCO)C(=O)[C@@H]4C12 (stereo not given in full) | 0.444
6 | Cc1cc(C)c(C(O)C2C=CC3C(=O)N(c4ccccc4)C(=O)C3N2Nc2ccc(C#N)cc2)c(C)c1 (stereo not given) | 0.486
7 | C=C[C@@H](COC(C)=O)N(Cc1ccccc1[N+](=O)[O-])S(=O)(=O)c1ccc(Br)cc1 | 1.08
8 | COCCOC(=O)N1C(=O)[C@@]2(c3cc(C#Cc4ccc(OC)cc4)ccc31)[C@H](C(=O)N1CCN(c3ncccn3)CC1)[C@H]1C(=O)O[C@H](c3ccccc3)[C@H](c3ccccc3)N1[C@@H]2c1ccc(O)cc1 | 0.519
9 | CCOC(=O)C[C@H]1[C@H](OC(=O)c2ccc(-c3ccccc3)cc2)[C@@H](NC(=O)c2ccc(-c3ccccc3)cc2)c2cc(OCCCO)ccc2N1C(=O)Cc1ccc(OC)cc1 | 0.629
10 | COC(=O)[C@@]1(Cc2ccccc2)[C@H]2c3cc(C(=O)N4CCCC4)n(C)c3C[C@H]2CN1C(=O)c1ccccc1 | 0.123

From PubChem BioAssay
